Source: PubChem (National Center for Advancing Translational Sciences (NCATS))
A selection: hits, their analogues and other compounds. The true share with any hit is near 10%.
BAZ2B inh: inhibitors of human BAZ2B bromodomain | hit rate 4.4% among 360,000 | Q9UIF8 | AlphaScreen BAZ2B-H3K14Ac peptide displacement | Potency, µM (series often up to 114 µM), for inactives: at the highest dose activity change, negative = inhibition, hits mostly inhibitors | AID 504333; further: potency means the concentration at half of the fitted maximal effect; on the % scale 0 is the no-effect control and ±100 the full control effect; nearly all actives have a fitted effect of over 60% in size
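AlphaScreen displacement of biotin-H3(5-23)K14Ac peptide (50 nM final) from BAZ2B (50 nM final) in PBS pH 7.4, 0.01% Tween-20; complex preformed 30 min RT, then compounds (top 110 uM) 30 min RT, beads 20 min dark.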
HP1b chromo inh: blocks HP1-beta chromodomain binding to methylated histone tails; AID 540317; AlphaScreen HP1-beta / biotin-H3K9me3 peptide binding; Potency, µM (doses to about 114 µM), for inactives: at the highest dose activity change, negative = inhibition, actives largely listed as inhibitors; P83916; hit rate 0.56% among 390,000; further: potency means the concentration at half of the fitted maximal effect; nearly all actives have a fitted effect of over 70% in size
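AlphaScreen: HP1-beta (50 nM) preformed 30 min with biotin-H3(1-18)K9me3 peptide (50 nM) in PBS pH 7.4, 0.01% Tween-20. Compound added for 30 min at RT, then streptavidin donor/nickel chelate acceptor beads (10 ug/mL) for 30 min.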
G9a block: inhibitors of human histone lysine methyltransferase G9a | Q96KQ7 | G9a H3K9 monomethylation, AlphaScreen, 2 h | Potency, µM (highest dose often 102 µM), for inactives: top-dose activity, negative = inhibition, most hits filed as inhibitors | hit rate 8.8% among 350,000; further: potency means the concentration at half of the fitted maximal effect; on the % scale 0 is the no-effect control and ±100 the full control effect; nearly all actives have a fitted effect of over 75% in size
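Readings reflect AlphaScreen signal from monomethyl-H3K9 antibody detection. HMT at 20 nM; substrate b-H3K9 500 nM; cofactor SAM 20 uM; 2 h RT reaction; compounds tested as titrations in qHTS with 15 min preincubation.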
Six1-Eya2 blk: inhibitors of human Six1/Eya2 interaction; AlphaScreen GST-Six1/His-Eya2 binding, biochemical; active compounds read low; hit rate 0.56% among 360,000; activity change, % (no concentration beside the values); Q15475+O00167; in the data active means activity change below about -65%; inconclusive means mostly about -30% to -63%; further: on the % scale 0 is the no-effect control and ±100 the full control effect
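AlphaScreen luminescence read after one hour at 37 °C in darkness. Pin-transferred compounds met GST-Six1 and His-Eya2 protein (5X stock 250 nM/500 nM) plus glutathione donor and Ni-chelate acceptor beads (5X, 50 ug/mL).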
CtBP-E1A blk: blocks the CtBP interaction with E1A. AlphaScreen GST-E1A/His-CtBP binding, 1536-well; active compounds read low. activity change, % (no concentration beside the values). hit rate 0.49% among 340,000. AID 651724; in the data active means activity change below about -65%; inconclusive means mostly about -30% to -63%; further: on the % scale 0 is the no-effect control and ±100 the full control effect
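Homogeneous bead-based format: GST-tagged E1A captured on glutathione donor beads, His-tagged CtBP on nickel acceptor beads; compounds precede bead addition by 2 h at 37 °C.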
JMJD2A Tudor: blocks the human JMJD2A Tudor domain; O75164; AlphaScreen JMJD2A-Tudor / H3K4me3 peptide binding; Potency, µM (highest dose often 114 µM), for inactives: at the top dose activity change, negative = inhibition, hits mostly inhibitors; hit rate 4.4% among 390,000; AID 504339; further: potency means the concentration at half of the fitted maximal effect; on the % scale 0 is the no-effect control and ±100 the full control effect; nearly all actives have a fitted effect of over 50% in size
Target sequence (O75164 whole entry, looked up, the tested form may be a part): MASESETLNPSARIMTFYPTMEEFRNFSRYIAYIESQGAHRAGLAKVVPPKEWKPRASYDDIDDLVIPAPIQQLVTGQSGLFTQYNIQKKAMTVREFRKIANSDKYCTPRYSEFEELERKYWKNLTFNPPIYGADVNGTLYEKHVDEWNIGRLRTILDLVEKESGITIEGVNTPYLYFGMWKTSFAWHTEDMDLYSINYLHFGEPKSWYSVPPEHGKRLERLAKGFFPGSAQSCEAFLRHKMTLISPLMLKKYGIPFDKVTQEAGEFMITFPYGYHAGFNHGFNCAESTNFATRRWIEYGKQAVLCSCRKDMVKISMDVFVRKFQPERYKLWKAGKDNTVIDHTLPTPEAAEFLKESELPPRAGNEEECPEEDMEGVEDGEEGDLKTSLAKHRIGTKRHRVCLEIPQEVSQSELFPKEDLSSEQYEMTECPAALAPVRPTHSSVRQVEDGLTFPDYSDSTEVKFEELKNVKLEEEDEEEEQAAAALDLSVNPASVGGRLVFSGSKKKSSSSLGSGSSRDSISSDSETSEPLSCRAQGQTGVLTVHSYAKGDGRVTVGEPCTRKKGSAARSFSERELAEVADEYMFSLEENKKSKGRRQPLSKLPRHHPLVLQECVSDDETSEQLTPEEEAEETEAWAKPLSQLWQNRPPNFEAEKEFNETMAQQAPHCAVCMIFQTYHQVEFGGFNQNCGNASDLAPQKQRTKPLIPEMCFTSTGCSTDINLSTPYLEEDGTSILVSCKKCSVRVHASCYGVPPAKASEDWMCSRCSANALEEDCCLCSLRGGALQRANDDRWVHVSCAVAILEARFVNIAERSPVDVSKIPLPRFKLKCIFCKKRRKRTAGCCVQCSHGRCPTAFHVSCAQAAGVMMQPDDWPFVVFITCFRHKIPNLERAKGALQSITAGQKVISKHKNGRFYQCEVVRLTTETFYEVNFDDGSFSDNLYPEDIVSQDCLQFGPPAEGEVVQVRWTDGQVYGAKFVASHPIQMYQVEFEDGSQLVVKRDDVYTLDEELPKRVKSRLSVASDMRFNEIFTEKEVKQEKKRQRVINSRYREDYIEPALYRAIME
Starred values were filed as active, the others as inactive; ? = inconclusive; nt = no result shown; [ ] = remark or other dose. Unless noted, the call rests on the fitted dose curve; in most records, active means well fitted inhibition curve with a large enough effect; inconclusive means small, poorly fitted or top-dose-only effect; inactive means no such curve, though single readings can be large or run the other way.

SMILES | BAZ2B inh | HP1b chromo inh | G9a block | Six1-Eya2 blk | CtBP-E1A blk | JMJD2A Tudor
COc1ccc(NC(=O)CCS(=O)(=O)c2nc(-c3ccc4c(c3)OCO4)cc(C(F)(F)F)n2)cc1OC | -11% | 16% | 11µM* | nt | nt | -19%
Clc1cccc(CNCCCSc2nnnn2-c2ccccc2)c1 | 1% | 40% | -4%[59 µM] | nt | nt | -28%
Cc1ccc(CNC(=O)Nc2ccc(F)cc2)n1C | -36% | 29% | 50µM* | 0 | -3 | ?
CCOC(=O)c1c(C)oc2c1c(CN1CCN(C(=O)OCC)CC1)c(O)c1ccccc12 | ? | -27% | 3.2µM* | -13 | 0 | ?
CC1CN(C2CCN(C(=O)c3ccccc3)CC2)CC(C)O1 (stereo not drawn) | 56µM* | ? | 2.5µM* | 4 | -3 | 1.3µM*
C/C(CCC(=O)O)=N/Nc1ccc([N+](=O)[O-])cc1[N+](=O)[O-] | ? | -5% | ? | -6 | -4 | ?
COc1cc(/C=N/Nc2nc3ccccc3o2)cc(OC)c1O | -25% | 25% | 40µM* | -8 | -24 | ?
Nc1nonc1-c1nc2ccccc2n1CC(=O)Nc1cccc(C(F)(F)F)c1 | 0% | 87% | 47%[59 µM] | nt | nt | -11%
NC(=O)c1c(N)sc2c1CCC2 | -13% | 1% | nt | -16 | -24 | -18%
CC1CCCCN1C(=O)CSc1n[nH]c(-c2ccccc2Cl)n1 (stereo not drawn) | 5% | 24%[57 µM] | -5%[59 µM] | nt | nt | -9%
COc1ccc(NC(=O)c2cc(S(=O)(=O)N3CCCC(C)C3)cn2C)c(OC)c1 (stereo not drawn) | ? | 6%[57 µM] | 12%[59 µM] | nt | nt | -35%
CCc1ccc2c(c1)C(NC(C)=O)C(=O)N2CC (stereo not drawn) | 5% | 57% | ? | -1 | 3 | -16%
CSc1ccc(/C=N/N2CCN(Cc3ccc(Cl)cc3)CC2)cc1 | 22µM* | -12% | ? | -14 | -15 | ?
CCC(=O)NC(=S)NNC(=O)COc1ccc(Br)cc1 | -12% | 23% | 8.9µM* | 12 | 2 | -11%
CCOc1ccc(C(=O)N/N=C/c2ccc(-c3ccc(S(=O)(=O)Nc4ncccn4)cc3)o2)cc1 | 79µM* | -6% | -7%[12.7 µM] | ? | ? | 89µM*
O=[N+]([O-])c1ccc(CNc2cccc(Cl)c2)s1 | ? | -11% | 45µM* | -17 | 0 | ?
CC(=O)c1cccc(NC(=O)c2ccc3c(c2)N(Cc2ccc(C)cc2)CCS3)c1 | -2% | 32% | 0%[59 µM] | nt | nt | -15%
CCOc1ccc(-c2c(C)nn3c(C)c(C(=O)NCCc4ccc(C)cc4)cnc23)cc1OCC | -14% | 54% | 7%[59 µM] | nt | nt | -32%
O=C1CCN(S(=O)(=O)c2ccccc2)C2CCCCC12 (stereo not drawn) | -3% | -5% | -28% | -2 | 0 | -25%[57.1 µM]
O=C(CCS(=O)(=O)c1ccc(Br)cc1)Nc1ccc(F)cc1F | 10% | 33% | 2%[59 µM] | nt | nt | 9%
O=C(CSc1ncccn1)N1CCN(C(=O)CSc2ncccn2)CC1 | -2% | 15% | 0%[59 µM] | 6 | 8 | -5%
COc1ccc(C(=S)N2CCN(c3cccc(Cl)c3)CC2)c(OC)c1 | ? | ? | 10µM* | -28 | -12 | ?
O=C(CN(Cc1ccccc1)C(=O)CSc1nnc(COc2ccccc2)o1)NC1CCCC1 | -2% | -8% | 10µM* | 2 | 6 | -12%
CCCSc1nc2sc3c(c2c(=O)n1-c1ccccc1)CCC(C)C3 (stereo not drawn) | 4% | 17% | 10%[59 µM] | nt | nt | -11%
CC(C)(C)C1CCC2(CC1)NC(=S)N(c1ccccc1)N2 (stereo not drawn) | -33% | 46% | 7.9µM* | -4 | 2 | -9%
SMILES | BAZ2B inh | HP1b chromo inh | G9a block | Six1-Eya2 blk | CtBP-E1A blk | JMJD2A Tudor
Cc1ccc2nc(CCc3ccc(N)cc3)[nH]c2c1 | ? | -2% | 35µM* | -19 | 0 | ?
CCc1cccc(-n2c(=O)c3cccnc3n2CC(=O)NCc2ccccc2)c1 | 32% | 82% | 29%[59 µM] | nt | nt | 15%
CCOC(=O)c1c(C)oc2ncnc(N3CCN(c4ccccc4F)CC3)c12 | -5% | 33% | -7%[59 µM] | nt | nt | -7%
COc1nccnc1NS(=O)(=O)c1ccc(NC(=S)NC(=O)c2cccnc2)cc1 | ? | 8% | 50µM* | 0 | nt | -13%
CSc1nc(C=Nc2ccccc2Cl)c(O)n1Cc1cccc(Cl)c1 | -19% | 5% | nt | -21 | -3 | 79µM*
O=C(Nc1ccc(C(F)(F)F)cc1)c1ccc2ncsc2c1 | 2% | 28% | ? | 5 | -10 | -1%
Cc1ccccc1Nc1nc(-c2sc(NC(=O)c3ccc([N+](=O)[O-])cc3)nc2C)cs1 | 45µM* | nt | 25µM* | nt | nt | nt
CC(=O)c1ccc(N2CCN(c3ccccc3O)CC2)c([N+](=O)[O-])c1 | ? | ? | 45µM* | -18 | -10 | ?
CCOc1ccc(C(=O)Nc2nnc(C(C)C)s2)cc1OCC | 4% | 2% | 10µM* | -2 | -1 | -8%
COc1ccc(C(=O)NCC(c2ccc3c(c2)OCO3)N2CCN(c3ccc(F)cc3)CC2)cc1 (stereo not drawn) | -37% | -7%[57 µM] | -26%[59 µM] | nt | nt | ?
COC(=O)c1[nH]c2cc(OC)ccc2c1N=CN(C)C | -3% | 30% | 40µM* | -11 | nt | -15%
CCOc1ccc(S(=O)(=O)NC(Cc2cnc[nH]2)C(=O)O)cc1 (stereo not drawn) | -14% | -5% | 50µM* | -11 | 0 | 16µM*
O=C(O)CCc1ccc(-c2cccs2)n1NC(=O)c1ccco1 | -33% | 17% | -20%[59 µM] | 8 | -1 | -20%
COc1ccc(S(=O)(=O)N2CCOCC2)cc1NC(=O)Cc1cccs1 | 5% | 18% | -4%[2.33 µM] | 4 | 2 | -12%
Cc1ccc(N/N=C2/CCCNC2=O)cc1 | 2% | ? | 25µM* | 6 | -2 | ?
